# A selection: hits, their analogues and other compounds. The true share with any hit is near 0.31%.
# TRPML1 agonist = qHTS for Agonists of the Human Mucolipin Transient Receptor Potential 1 (TRPML1); Mucolipin-1 (Homo sapiens), Q9GZU1; TRPML1-expressing cells, Ca2+ dye fluorescence, FDSS; activation, % (no concentration beside the values); 0.12% of 410,000 active; in the data active means activation above about 50%; inconclusive means mostly about 30% to 49%; further: 0% is about no effect
# Target sequence (Q9GZU1 whole entry, looked up): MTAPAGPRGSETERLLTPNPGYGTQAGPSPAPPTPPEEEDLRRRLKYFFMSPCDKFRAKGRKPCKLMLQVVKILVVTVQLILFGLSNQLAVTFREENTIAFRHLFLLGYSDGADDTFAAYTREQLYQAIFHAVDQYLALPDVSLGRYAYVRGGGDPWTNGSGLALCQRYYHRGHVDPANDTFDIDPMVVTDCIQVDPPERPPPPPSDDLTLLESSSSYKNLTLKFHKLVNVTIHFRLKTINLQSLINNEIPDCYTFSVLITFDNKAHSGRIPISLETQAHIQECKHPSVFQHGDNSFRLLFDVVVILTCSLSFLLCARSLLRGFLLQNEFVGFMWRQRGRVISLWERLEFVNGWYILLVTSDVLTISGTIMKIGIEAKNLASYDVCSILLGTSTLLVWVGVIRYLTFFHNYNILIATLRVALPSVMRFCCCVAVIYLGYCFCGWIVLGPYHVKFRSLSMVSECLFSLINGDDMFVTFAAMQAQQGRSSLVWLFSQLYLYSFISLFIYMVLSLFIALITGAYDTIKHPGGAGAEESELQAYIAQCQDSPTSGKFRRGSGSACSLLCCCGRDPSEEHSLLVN
#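 Tetracycline-induced TRPML1-DL cells are seeded and incubated overnight before loading with a no-wash Ca2+ dye and quencher. Agonist activity is taken from the 110 s fluorescence read following compound pin-transfer on an FDSS, before EC80 54-4 challenge.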
# TRPML1 inh = qHTS for Inhibitors of the Human Mucolipin Transient Receptor Potential 1 (TRPML1); Mucolipin-1 (Homo sapiens), Q9GZU1; TRPML1-inducible cells, Ca2+ dye fluorescence, FDSS; hits give low values; inhibition of EC80 agonist-evoked calcium signal; activity change, negative = inhibition, % (test concentration not listed); 0.02% of 390,000 active; AID 624415, 2012; in the data active means activity change below about -50%; inconclusive means between about -30% and that limit;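 further: stimulus is agonist 54-4 at its EC80 concentration; on the % scale 0 is the no-effect control and ±100 the full control effect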
#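 Tet-induced TRPML1-DL cells loaded with Ca8 no-wash calcium dye were read kinetically on FDSS. Compound addition was followed by EC80 agonist 54-4 (4 uM final); inhibition was read over 110 s.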
# TRPV1 potentiator = HTS Assay for Compounds that Act as Potentiators of the Vanilloid Receptor 1 | 0.02% of 320,000 active | AID 540277, 2011 | potentiation, % at 8.33 µM | Transient receptor potential cation channel subfamily V member 1 (Homo sapiens), Q8NER1 | TRPV1-expressing cells, Fluo-8 calcium influx, capsaicin EC20 potentiation; in the data active means potentiation above about 80%; inconclusive means between about 30% and that limit; further: 0% is about no effect
#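 Fluo-8 calcium influx in TRPV1-expressing cells, kinetic read (ex 480/em 520 nm). Compound added and read 3 min for agonist activity, followed by capsaicin at EC20 final and 2 min further read for enhancement.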
# TRPV1 ag = HTS Assay for Compounds that Act as Agonists of the Vanilloid Receptor 1; TRPV1-expressing cells, Fluo-8 calcium influx, agonist mode; activation, % at 8.33 µM; 0.19% of 320,000 active; AID 540275, 2011; in the data active means activation above about 80%; inconclusive means between about 30% and that limit; further: 0% is about no effect
#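 Cells expressing TRPV1 were dye-loaded with Fluo-8 and read kinetically: 10 s baseline, 3 min after compound (agonist portion), then 2 min after EC20 capsaicin (allosteric enhancer portion). Calcium-bound dye fluorescence at 480/520 nm.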
# The depositor's hits bear a star; ? = inconclusive; · = no result given.
SMILES,TRPML1 agonist,TRPML1 inh,TRPV1 potentiator,TRPV1 ag
Cc1ccc(NC(=O)N2CCN(c3ccc(Cl)c(Cl)c3)CC2)cc1,0.8,-3.8,·,·
O=C(/C=C/c1cc(Br)ccc1F)Nc1cccnc1,0.2,5.5,8.4,80.1*
Cc1nc(Nc2cccc(F)c2)c2oc3ccccc3c2n1,1.4,14.1,16.7,98.6*
CN(C(=O)c1ccc2c(Cl)c3c(nc2c1)CCC3)c1ccccc1F,0.1,-9.0,·,·
COc1ccc(N2CCN(C(c3ccc(F)cc3)c3sc4nc(-c5ccco5)nn4c3O)CC2)cc1 (centres undefined),2.4,3.8,·,·
Cc1cc(NC(=O)CSc2nnc3c(C)cc4c(C)ccc(C)c4n23)no1,1.4,-4.8,18.9,-1.4
Cc1ncoc1C(=O)NC1CC(C)(C)Cc2c1cnn2-c1ccc(F)cc1 (centres undefined),-0.1,-2.1,2.5,84.5*
CCN(CC)c1ccc(/C=C/c2ccccn2)cc1,26.8,·,·,·
CC(=O)c1ccc(NC(=O)NC2CCCc3ccccc32)cc1 (centres undefined),-0.6,-6.2,-3.4,?
CC(C)(C)c1ccc(C(=O)Nc2ccc3c(c2)C(=O)NC3=O)cc1,0.1,-4.8,-11.5,85.5*
CCNC(=S)N1CCC(C(=O)c2ccc(Cl)cc2)CC1,0.6,12.0,0.7,80.6*
COc1ccc2c(c1C)CCC(C)(C#N)C2=O (centres undefined),77.9*,-24.3,·,·
COc1ccc(NC(=S)NC(C)C(c2ccccc2)N2CCOCC2)cc1 (centres undefined),1.7,20.1,4.5,-3.6
CCOC(=O)c1cn(Cc2ccccc2)c2cc(C)nn2c1=O,-0.3,7.3,-8.4,3.1
NC(=O)c1cc2ccc(O)cc2oc1=NCc1ccccc1,59.2*,-14.9,1.1,22.2
CC(=O)c1cccc(NC(=O)c2ccc(OC3CSC3)cc2)c1,-0.8,-3.4,-5.8,112.7*
COc1ccc(-n2nc(C(=O)NCC(=O)NCCCN3CCC(C)CC3)c3ccccc3c2=O)cc1Cl,-0.6,7.7,0.0,-3.0
COc1ccc(-c2nc3scc(CCNC(=O)c4cccc(Br)c4)n3n2)cc1,-0.7,-9.9,·,·
Cc1ccc(S(=O)(=O)N(C)c2ccc(C)c([N+](=O)[O-])c2)cc1,1.8,29.4,80.1*,-5.5
Cc1ccc(C2=NS(=O)(=O)N(C)C(C(=O)NCc3cccs3)=C2)cc1,0.1,7.5,7.2,91.5*
COc1ccc(OC)c(NC(=O)C(Sc2ccccc2)c2ccccc2)c1 (centres undefined),2.7,-51.5*,-6.0,-1.2
O=C(Nc1cccc(C(F)(F)F)c1)C1CCCN(S(=O)(=O)c2cccc3nsnc23)C1 (centres undefined),2.5,-14.3,·,·
CCOC(=O)c1sc(NC(=O)Cn2nnc3sc4c(c3c2=O)CCCC4)nc1C,4.7,7.0,7.5,-2.4
O=C(Cc1ccccc1)NCCSC1CCCCC1,0.9,6.4,-17.3,93.7*
O=c1ccc2c(-c3ccccc3)c3ccc(O)cc3oc-2c1,139.4*,?,-3.7,1.6
SMILES,TRPML1 agonist,TRPML1 inh,TRPV1 potentiator,TRPV1 ag
O=C(Nc1ccncc1)C1CCN(S(=O)(=O)c2ccccc2)CC1,-0.2,13.7,2.4,-3.4
COc1cc(NC(=O)C(CC(C)C)NS(=O)(=O)c2ccc3c(c2)CCN3C(C)=O)cc(OC)c1 (centres undefined),-0.7,-4.8,·,·
COc1ccccc1Nc1ncnc2c1cnn2-c1cccc(C)c1,-0.2,0.3,5.3,85.1*
C1=C(c2ccc(-c3ccccc3)cc2)Nc2ncnn2C1c1ccco1 (centres undefined),69.2*,2.5,24.0,12.3
CC(C)(C)C(=O)NC(=S)NNC(=O)c1ccc(-c2ccccc2)cc1,80.0*,3.8,-21.0,?
Cc1ccc2c(c1C)-c1c(ccc(C)c1C)C(=O)C2=O,12.5,-9.2,·,·
CC(=O)N1CCN(C(=O)c2ccc(-c3cccc(C(F)(F)F)c3)o2)CC1,0.9,4.3,-20.6,29.2
Oc1cc2cc(-c3csc(-c4ccc(F)cc4)n3)cc3c2n1CCC3,-1.0,·,·,·
CN(C)c1ccc(/C=C2\C=Nc3ccccc32)cc1,-0.8,·,·,·
O=C(c1ccc(Br)s1)N1CCN(Cc2ccc3c(c2)OCO3)CC1,-0.6,-51.4*,1.7,?
O=C(NCc1cccn1Cc1ccccc1)Nc1ccc(Br)cc1F,3.5,-17.4,·,·
Cc1c(Cn2cnc3c(cnn3C(C)(C)C)c2=O)cccc1C(F)(F)F,1.1,11.9,·,·
CCCCN(C)C1=CC2=CC(=C(C#N)C#N)CCC2CC1 (centres undefined),125.3*,-64.3*,-2.2,101.5*
CCOC(=O)c1c(C)[nH]c(C)c1S(=O)(=O)N1CCC(C(=O)Nc2cc(Cl)ccc2OC)CC1,0.1,-0.3,·,·
CC(C)CSc1ccccc1NC(=O)c1sc2nc(-c3ccncc3)ccc2c1N,2.6,7.9,·,·
c1ccc(-c2csc(N3CCN(c4ccccn4)CC3)n2)cc1,0.0,3.9,-4.5,100.7*
COc1ccc(CCN2C(=O)N(c3ccc(F)cc3)C(=O)C2CC(=O)Nc2ccc(OC)cc2)cc1 (centres undefined),0.0,-0.9,·,·
Cc1nn(-c2ccccn2)c2nc(-c3cccs3)cc(C(=O)NCc3ccco3)c12,1.3,10.2,-3.8,82.7*
CCOC(=O)Cc1ccc(NC(=O)NCc2c(-n3cccc3)sc3c2CCCC3)cc1,-0.2,-6.5,·,·
CC(=O)Nc1sc(N/N=C/c2ccccc2)nc1-c1ccc(C)cc1,-0.4,18.3,3.4,3.8
CCCCCCCN(CCCCCCC)c1ccc(/C=C/c2ccnc3ccccc23)cc1,0.8,·,·,·
Cc1ccc(/C=C/C(=O)N2CCCC(C)C2)cc1 (centres undefined),0.5,16.7,-5.5,?
CCCN(CCC)C(C)C(=O)NCC1(c2ccccc2)CCCC1 (centres undefined),106.9*,?,-32.2,?
Cc1ccc(C2=NS(=O)(=O)N(C)C(C(=O)NCc3ccccn3)=C2)cc1,0.4,24.2,-10.5,15.3
CCN(CC)c1ccc(NC(=O)c2ccc3c(c2)OCO3)cc1,0.7,1.1,-10.7,82.9*
COc1ccc2nc(N3CCCC3)c(C#N)cc2c1,14.2,-7.6,0.5,20.6
COC(=O)C(NS(N)(=O)=O)C(C)C (centres undefined),-0.3,0.9,·,·
CC(C)c1ccc(NCCC(=O)c2cccs2)cc1,0.2,-22.1,0.4,89.6*

# Source: PubChem BioAssay
